Experimental data published in PubChem BioAssay.
Records with an inconclusive call do not appear. Activity calls are given as the source filed them. Unless noted, no stated cut-off is given here; in the data, active means percent of DMSO control GFP below about 86%; inactive means the rest, inconclusive results apart.

How the values were obtained:
[1] = rapamycin-like changes in RPL19A-GFP expression – cell-based, S. cerevisiae, multiplex flow cytometry, primary screen (AID 1862);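 further: lower values mimic rapamycin by blocking the RPL19A rise seen in DMSO cells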; conditions: S. cerevisiae RPL19A-GFP strain, flow cytometry fluorescence, 3 h; at 10 µM; stronger effect = lower value
[2] = TOR pathway GLN3 branch reporter MEP2-GFP changes – S. cerevisiae, multiplex flow cytometry, primary screen (AID 1867;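 active means GFP response, as percent of the DMSO control, above the screen-wide mean plus 3 SD, about 139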;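 further: median GFP channel fluorescence of barcode-gated MEP2-GFP cells measured by flow cytometry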); conditions: S. cerevisiae MEP2-GFP strain, 3 h, at 10 µM, stronger effect = higher value, 100% means same as DMSO wells
[3] = TOR pathway RTG branch CIT2 reporter changes – S. cerevisiae, GFP fusion, multiplex flow cytometry, primary screen (AID 1870;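 active means percent response above a set limit, the screen-wide mean plus 3 SD, cut at about 130% in these data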;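 further: barcoded CIT2-GFP strain pooled with four other GFP strains with rapamycin as positive control; median GFP fluorescence per well over plate mean of DMSO wells so 100% = DMSO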); conditions: S. cerevisiae CIT2-GFP expression, 3 h, at 10 µM, stronger effect = higher value
[4] = TOR pathway LAP4-GFP level changes – S. cerevisiae, multiplex flow cytometry, primary screen (AID 1873;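 active means GFP signal, as percent of the solvent control, above the screen mean plus 3 SD, about 149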); conditions: S. cerevisiae LAP4-GFP expression, 3 h, at 10 µM, stronger effect = higher value
[5] = yeast AGP1-GFP level changes, GLN3 branch – cell-based, multiplex flow cytometry, S. cerevisiae, primary screen (AID 1887;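 active means GFP signal above the screen-wide mean plus 3 SD, that is over about 124.5% of the solvent control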;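 further: AGP1-GFP fusion strain of S. cerevisiae within a five-strain barcoded multiplex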); conditions: 3 h, at 10 µM, stronger effect = higher value
[6] = reduced mouse 2C T cell binding to pMHC/ICAM-1 vesicles – MLPCN validation set, flow cytometry, LFA-1/ICAM-1 modulator project, pilot screen (AID 2523;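 active means response below a set limit, under 55% cells CD8-positive and vesicle-bound, and CD8 cells' 90th-percentile brightness under 279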;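 on vesicle binding response: mean PE anti-B7-1 fluorescence of CD8+ cells relative to row control; 100% = QL9-loaded vesicles with DMSO vehicle in the same plate row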); conditions: 2C mouse CD8+ T cells, at 7 µM, stronger effect = lower value; double positive events: measured here: CD8+/vesicle+ event percentage
[7] = biological target: Integrin beta-1 (Homo sapiens) + Integrin alpha-4 (Homo sapiens) (UniProt P13612+P05556); test: alpha4beta1 integrin LIBS antibody binding reduction – U937 cells, HUTS-21 mAb, flow cytometry, validation set, VLA-4 allosteric modulator project, pilot screen (AID 2674;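 active means inhibition above 50%, about 3 SD of the validation set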;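 further: antibody binding induced by the VLA-4 ligand LDV present at three times its Kd; 0% = LDV ligand with antibody and no compound and 100% = antibody without LDV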); conditions: HUTS-21 LIBS mAb binding, at 6.7 µM, stronger effect = higher value, binding induced by LDV ligand
Chain of Integrin beta-1 (Homo sapiens) + Integrin alpha-4 (Homo sapiens) (P05556 whole entry, looked up): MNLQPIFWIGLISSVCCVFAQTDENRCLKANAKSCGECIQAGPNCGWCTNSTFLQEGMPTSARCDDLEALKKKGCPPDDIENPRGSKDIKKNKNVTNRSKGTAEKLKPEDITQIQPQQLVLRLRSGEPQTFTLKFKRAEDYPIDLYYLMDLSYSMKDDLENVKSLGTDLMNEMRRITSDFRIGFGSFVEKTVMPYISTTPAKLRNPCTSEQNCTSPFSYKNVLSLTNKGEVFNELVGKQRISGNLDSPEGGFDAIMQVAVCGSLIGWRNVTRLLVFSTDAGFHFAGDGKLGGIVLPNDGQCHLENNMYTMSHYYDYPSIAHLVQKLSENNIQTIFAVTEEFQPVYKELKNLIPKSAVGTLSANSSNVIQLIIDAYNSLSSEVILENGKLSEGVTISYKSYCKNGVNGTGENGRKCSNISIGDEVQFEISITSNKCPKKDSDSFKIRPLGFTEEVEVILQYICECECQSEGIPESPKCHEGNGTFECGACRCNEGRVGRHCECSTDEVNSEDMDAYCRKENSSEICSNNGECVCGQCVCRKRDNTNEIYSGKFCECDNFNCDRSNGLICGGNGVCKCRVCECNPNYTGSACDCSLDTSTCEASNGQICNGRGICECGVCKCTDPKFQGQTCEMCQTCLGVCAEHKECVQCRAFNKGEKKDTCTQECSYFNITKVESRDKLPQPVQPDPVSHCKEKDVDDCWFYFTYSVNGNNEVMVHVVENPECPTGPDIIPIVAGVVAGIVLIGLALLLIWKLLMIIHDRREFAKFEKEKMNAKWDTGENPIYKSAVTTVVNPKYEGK
Chain of Integrin beta-1 (Homo sapiens) + Integrin alpha-4 (Homo sapiens) (P13612 whole entry, looked up): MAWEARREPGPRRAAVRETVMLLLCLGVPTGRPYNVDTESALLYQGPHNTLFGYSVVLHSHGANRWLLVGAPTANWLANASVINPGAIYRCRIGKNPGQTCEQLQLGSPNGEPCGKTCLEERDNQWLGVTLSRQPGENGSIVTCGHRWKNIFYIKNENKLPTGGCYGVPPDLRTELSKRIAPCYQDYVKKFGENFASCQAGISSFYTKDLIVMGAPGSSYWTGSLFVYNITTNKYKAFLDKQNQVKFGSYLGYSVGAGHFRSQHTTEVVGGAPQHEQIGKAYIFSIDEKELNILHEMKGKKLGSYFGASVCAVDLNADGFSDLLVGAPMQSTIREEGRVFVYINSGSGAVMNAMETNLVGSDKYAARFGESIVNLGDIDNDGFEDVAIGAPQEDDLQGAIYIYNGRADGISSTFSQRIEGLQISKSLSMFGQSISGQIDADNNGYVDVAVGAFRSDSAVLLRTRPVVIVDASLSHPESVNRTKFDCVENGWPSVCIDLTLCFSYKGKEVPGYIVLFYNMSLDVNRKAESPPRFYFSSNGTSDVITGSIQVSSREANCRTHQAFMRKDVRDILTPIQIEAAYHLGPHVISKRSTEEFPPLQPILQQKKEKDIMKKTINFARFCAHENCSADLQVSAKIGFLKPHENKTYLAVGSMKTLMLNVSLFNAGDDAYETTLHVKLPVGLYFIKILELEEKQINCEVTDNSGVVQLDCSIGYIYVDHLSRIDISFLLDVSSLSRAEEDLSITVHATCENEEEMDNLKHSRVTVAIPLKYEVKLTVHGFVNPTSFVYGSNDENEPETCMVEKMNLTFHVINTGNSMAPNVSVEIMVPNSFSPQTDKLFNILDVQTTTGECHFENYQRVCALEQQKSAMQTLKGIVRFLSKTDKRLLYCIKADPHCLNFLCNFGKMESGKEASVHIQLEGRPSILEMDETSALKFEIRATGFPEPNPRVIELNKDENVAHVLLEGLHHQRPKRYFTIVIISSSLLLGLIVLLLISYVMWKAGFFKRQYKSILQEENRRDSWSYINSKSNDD

[8] = calorie-restriction mimetic ROS inhibitors, yeast – validation compound set, pilot screen (AID 2706;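 active means superoxide response below 65% of plate, a cut near 3 SD across the whole screen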;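 further: yeast exposed to compound for one week at 30 degrees C before staining; 100% = mean of all compound wells on the same plate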); conditions: S. cerevisiae aging, superoxide DHE fluorescence; at 10 µM; stronger effect = lower value
[9] = biological target: Beta-adrenergic receptor kinase 1 (Homo sapiens) (UniProt P25098); test: GRK2 binders displacing RNA aptamer, biochemical, validation, human GRK2, bead flow cytometry (AID 488806;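 active means aptamer binding inhibition above 30%, about 3 SD of noise from non-fluorescent compounds; inactive means inhibition at or below 30%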); conditions: bead-bound GRK2, FAM-aptamer displacement, at 10 µM, stronger effect = higher value
Chain of Beta-adrenergic receptor kinase 1 (Homo sapiens) (P25098 whole entry, looked up): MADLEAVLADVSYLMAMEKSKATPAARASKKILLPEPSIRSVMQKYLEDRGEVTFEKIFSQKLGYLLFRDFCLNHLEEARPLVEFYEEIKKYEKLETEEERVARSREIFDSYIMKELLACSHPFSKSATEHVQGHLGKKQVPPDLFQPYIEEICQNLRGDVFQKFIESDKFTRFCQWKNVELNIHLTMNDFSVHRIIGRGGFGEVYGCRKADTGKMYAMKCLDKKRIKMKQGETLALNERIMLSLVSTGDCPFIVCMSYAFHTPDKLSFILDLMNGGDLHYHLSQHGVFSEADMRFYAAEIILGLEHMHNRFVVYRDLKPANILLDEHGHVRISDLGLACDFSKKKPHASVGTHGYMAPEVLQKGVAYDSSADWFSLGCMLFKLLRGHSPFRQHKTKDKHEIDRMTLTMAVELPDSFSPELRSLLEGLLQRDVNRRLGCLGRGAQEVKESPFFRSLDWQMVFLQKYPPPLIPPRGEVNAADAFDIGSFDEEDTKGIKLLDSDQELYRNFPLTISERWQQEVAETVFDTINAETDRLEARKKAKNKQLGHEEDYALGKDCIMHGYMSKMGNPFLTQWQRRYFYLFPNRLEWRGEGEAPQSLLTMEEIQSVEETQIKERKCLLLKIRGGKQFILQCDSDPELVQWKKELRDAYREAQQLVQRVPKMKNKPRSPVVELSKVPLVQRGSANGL

[10] = biological target: Beta-2 adrenergic receptor (Homo sapiens) (UniProt P07550); test: agonist-induced loss of surface beta2AR – cell-based, FAP fluorogen, flow cytometry, validation set, pilot screen (AID 504459;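 active means percent response above 42, roughly 3 SD of non-fluorescent test compounds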;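 further: agonist-driven loss of surface beta2AR via internalization measured by FAP dye flow cytometry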); conditions: Am2.2-beta2AR cells, at 10 µM, stronger effect = higher value
Chain of Beta-2 adrenergic receptor (Homo sapiens) (P07550 whole entry, looked up): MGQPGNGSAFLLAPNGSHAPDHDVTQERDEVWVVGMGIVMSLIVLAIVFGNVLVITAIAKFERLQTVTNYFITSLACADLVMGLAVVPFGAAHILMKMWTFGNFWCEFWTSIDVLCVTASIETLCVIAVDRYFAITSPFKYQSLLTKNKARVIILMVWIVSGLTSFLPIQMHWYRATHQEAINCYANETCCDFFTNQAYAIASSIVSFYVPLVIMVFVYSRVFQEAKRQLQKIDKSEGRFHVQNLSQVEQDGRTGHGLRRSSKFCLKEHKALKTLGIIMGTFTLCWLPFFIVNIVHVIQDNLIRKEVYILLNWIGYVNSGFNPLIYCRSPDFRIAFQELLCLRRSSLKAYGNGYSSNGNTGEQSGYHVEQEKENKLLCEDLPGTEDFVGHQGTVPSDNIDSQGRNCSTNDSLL

[11] = biological target: AP-2 complex subunit beta (Homo sapiens) (UniProt P63010); test: beta-arrestin/AP2 interaction blockers – biochemical, validation set, GST-AP2 beads, flow cytometry, pilot screen (AID 504541;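 active means inhibition above 54%, about 3 SD of non-fluorescent compounds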;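 further: AP2 carries R879A mutation and is captured from E. coli lysate; bead-bound FITC arrestin peptide fluorescence measuring arrestin peptide binding to AP2; 0% = DMSO wells and 100% = excess unlabeled arrestin peptide control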); conditions: FITC arrestin peptide, at 10 µM, stronger effect = higher value, AP2 beta2 appendage fragment, R879A mutant
Chain of AP-2 complex subunit beta (Homo sapiens) (P63010 whole entry, looked up, the tested form may be a part, one chain of several): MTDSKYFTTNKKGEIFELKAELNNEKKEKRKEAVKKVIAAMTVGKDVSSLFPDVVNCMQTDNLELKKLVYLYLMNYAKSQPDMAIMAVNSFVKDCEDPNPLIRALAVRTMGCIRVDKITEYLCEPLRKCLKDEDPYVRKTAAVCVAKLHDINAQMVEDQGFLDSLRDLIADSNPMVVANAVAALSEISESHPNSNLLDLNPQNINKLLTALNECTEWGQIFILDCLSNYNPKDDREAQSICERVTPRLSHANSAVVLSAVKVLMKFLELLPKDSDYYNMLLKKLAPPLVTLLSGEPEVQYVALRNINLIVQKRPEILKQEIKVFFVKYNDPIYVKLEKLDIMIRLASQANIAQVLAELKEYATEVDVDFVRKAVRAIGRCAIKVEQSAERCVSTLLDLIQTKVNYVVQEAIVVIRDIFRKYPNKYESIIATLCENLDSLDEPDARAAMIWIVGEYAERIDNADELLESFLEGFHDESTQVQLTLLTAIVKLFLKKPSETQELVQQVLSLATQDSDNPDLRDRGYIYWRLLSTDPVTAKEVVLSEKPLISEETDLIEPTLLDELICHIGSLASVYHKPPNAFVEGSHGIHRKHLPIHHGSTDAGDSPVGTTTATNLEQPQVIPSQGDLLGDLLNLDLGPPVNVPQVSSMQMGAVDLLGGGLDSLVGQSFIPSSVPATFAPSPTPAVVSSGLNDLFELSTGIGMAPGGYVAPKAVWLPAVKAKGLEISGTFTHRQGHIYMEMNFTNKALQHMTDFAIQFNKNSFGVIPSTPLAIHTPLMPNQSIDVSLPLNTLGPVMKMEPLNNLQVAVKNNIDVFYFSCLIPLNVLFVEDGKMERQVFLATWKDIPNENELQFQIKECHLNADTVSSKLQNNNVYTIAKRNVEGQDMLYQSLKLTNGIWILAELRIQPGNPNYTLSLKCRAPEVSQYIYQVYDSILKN

[12] = cytosolic pH regulators acting via V-ATPase – S. cerevisiae, pHLuorin, HTS validation (AID 504600; in the data active means response above about 15%;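 further: plate controls were DMSO for no effect and reference compound for full effect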); conditions: V-ATPase proton transport, at 10 µM, stronger effect = higher value
[13] = tested on: anti-desmoglein-3 scFv antibody binding to human DSG3; test: blockers of pathogenic pemphigus antibody–desmoglein-3 binding – biochemical, validation compound set, bead-based, flow cytometry, pilot screen (AID 588368;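 active means binding below the plate cutoff, the plate median minus 3 SD, with a reading above zero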;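 further: signal is the median channel fluorescence of bead-bound GFP antibody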); conditions: Protein G beads, DSG3-Fc, scFv-GFP binding, at 10 µM, stronger effect = lower value
[14] = Nile Red efflux blockade in pump-expressing yeast – validation compound set, multiplex, phenotypic, pilot screen (AID 588506;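 active means efflux inhibition above 0.42, the validation set average plus 4 SD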;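 further: Nile Red retained in cells so higher fluorescence means more efflux inhibition; 0 = negative control wells and 1 = enniatin B 25 µM full block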); conditions: S. cerevisiae pump-expressing triplex, Nile Red efflux flow cytometry; at 10 µM; stronger effect = higher value; the pumps come from Candida albicans
[15] = biological target: ATP-binding cassette sub-family B member 6 (Homo sapiens) (UniProt Q9NP58); test: blockers of ABCB6-driven porphyrin uptake – K562-ABCB6 cells, flow cytometry, validation set, pilot screen (AID 588550;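 active means inhibition above the screen-wide mean plus 3 SD, about 51%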;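 further: 0% = DMSO wells and 100% = benzethonium chloride 70 µM positive control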); conditions: K562-ABCB6 porphyrin accumulation, 1 h, at 10 µM, stronger effect = higher value
Chain of ATP-binding cassette sub-family B member 6 (Homo sapiens) (Q9NP58 whole entry, looked up): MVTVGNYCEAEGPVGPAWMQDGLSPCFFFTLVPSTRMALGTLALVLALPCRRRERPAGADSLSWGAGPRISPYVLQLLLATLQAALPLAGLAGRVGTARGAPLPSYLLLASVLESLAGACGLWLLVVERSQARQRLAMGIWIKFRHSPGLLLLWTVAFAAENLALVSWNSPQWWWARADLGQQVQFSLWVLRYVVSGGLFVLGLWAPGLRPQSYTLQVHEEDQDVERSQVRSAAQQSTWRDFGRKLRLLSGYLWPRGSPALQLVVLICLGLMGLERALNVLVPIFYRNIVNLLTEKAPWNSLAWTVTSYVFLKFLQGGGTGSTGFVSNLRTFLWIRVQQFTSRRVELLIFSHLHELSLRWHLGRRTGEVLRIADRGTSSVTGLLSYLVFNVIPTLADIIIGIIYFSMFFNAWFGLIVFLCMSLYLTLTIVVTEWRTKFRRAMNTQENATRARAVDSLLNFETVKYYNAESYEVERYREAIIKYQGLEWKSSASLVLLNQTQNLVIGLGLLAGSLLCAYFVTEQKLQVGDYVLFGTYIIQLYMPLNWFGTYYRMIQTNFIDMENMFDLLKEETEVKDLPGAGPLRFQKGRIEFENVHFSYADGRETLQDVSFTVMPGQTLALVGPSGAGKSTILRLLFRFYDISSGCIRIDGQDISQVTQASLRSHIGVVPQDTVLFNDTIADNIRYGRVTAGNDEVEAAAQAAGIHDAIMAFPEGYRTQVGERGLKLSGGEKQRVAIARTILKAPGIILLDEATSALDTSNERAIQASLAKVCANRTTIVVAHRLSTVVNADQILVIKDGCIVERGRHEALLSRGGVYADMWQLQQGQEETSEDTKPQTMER

[16] = AML differentiation inducers, ER-HoxA9 marrow cells – cell-based, GFP/MAC1 double positive, flow cytometry, validation set, primary screen (AID 588685;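 active means differentiation response of at least 50%, scaled between solvent and reference control, from cells with both markers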;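 further: compound exposure lasts four days before antibody staining and flow analysis; 0% = DMSO wells and 100% = 5 µM fulvestrant positive control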); conditions: stronger effect = higher value, normalized: vehicle 0, fulvestrant 100

COCCNC(=O)CSc1ccc(Cl)cc1
inactive: percent of DMSO control GFP [1] 104% | GFP response vs DMSO [2] 106% | percent response of DMSO control [3] 105% | GFP response vs DMSO [4] 88.7% | GFP response, % of DMSO [5] 103% | vesicle binding response [6] 245% | inhibition [7] -0.45% | superoxide response (% of plate) [8] 112% | aptamer binding inhibition [9] 1% | response [10] -6.87% | inhibition [11] 7.8% | response [12] -1.2% | binding (% of control) [13] 92% | efflux inhibition (fraction of control) [14] 0.14 | inhibition [15] 10% | differentiation response [16] -12.5%
62.8%: double positive events [6]

COc1cccc(CN2C(=O)N(C(C)C)C(N(O)C(=O)NC(C)C)C2(C)C)c1OC (stereo not drawn)
inactive: percent of DMSO control GFP [1] 98.2% | GFP response vs DMSO [2] 103% | percent response of DMSO control [3] 115% | GFP response vs DMSO [4] 97.3% | GFP response, % of DMSO [5] 101% | vesicle binding response [6] 216% | inhibition [7] -11.9% | superoxide response (% of plate) [8] 84.9% | aptamer binding inhibition [9] -1% | response [10] -7.26% | inhibition [11] -6.77% | response [12] -0.84% | binding (% of control) [13] 97.4% | efflux inhibition (fraction of control) [14] -0.04 | inhibition [15] 26% | differentiation response [16] 7.09%
67.3%: double positive events [6]

Cc1ccc(C(=O)COC(=O)c2cccc(N3C(=O)c4c(C)nc5ccccc5c4C3=O)c2)cc1C
61.9%: double positive events [6]
inactive: percent of DMSO control GFP [1] 99.5% | GFP response vs DMSO [2] 102% | percent response of DMSO control [3] 97% | GFP response vs DMSO [4] 110% | GFP response, % of DMSO [5] 113% | vesicle binding response [6] 170% | inhibition [7] -8.78% | superoxide response (% of plate) [8] 107% | aptamer binding inhibition [9] 1% | response [10] -22.6% | inhibition [11] -6.3% | response [12] -3.74% | binding (% of control) [13] 98.8% | efflux inhibition (fraction of control) [14] 0.25 | inhibition [15] 2% | differentiation response [16] -13.9%

COC(=O)c1ccccc1NC(=O)NCc1ccccc1
inactive: percent of DMSO control GFP [1] 96.3% | GFP response vs DMSO [2] 131% | percent response of DMSO control [3] 104% | GFP response vs DMSO [4] 85.8% | GFP response, % of DMSO [5] 87.3% | vesicle binding response [6] 165% | inhibition [7] -0.33% | superoxide response (% of plate) [8] 99% | aptamer binding inhibition [9] 6% | response [10] -13.3% | inhibition [11] 0.05% | response [12] 1.35% | binding (% of control) [13] 104% | efflux inhibition (fraction of control) [14] -0.28 | inhibition [15] 15% | differentiation response [16] 0%
63%: double positive events [6]

CCOC(=O)c1ccc(NC(=S)NCCc2ccccc2F)cc1
active: efflux inhibition (fraction of control) [14] 0.58
68.7%: double positive events [6]
inactive: percent of DMSO control GFP [1] 100% | GFP response vs DMSO [2] 107% | percent response of DMSO control [3] 101% | GFP response vs DMSO [4] 111% | GFP response, % of DMSO [5] 93.7% | vesicle binding response [6] 1410% | inhibition [7] -21.2% | superoxide response (% of plate) [8] 98.7% | aptamer binding inhibition [9] 3% | response [10] 2.84% | inhibition [11] 18.6% | response [12] 1.24% | binding (% of control) [13] 104% | inhibition [15] -3% | differentiation response [16] 9.04%

CC1(C)CC(=O)c2cn3c(nc2C1)nc1ccccc13
55.9%: double positive events [6]
inactive: percent of DMSO control GFP [1] 102% | GFP response vs DMSO [2] 97.7% | percent response of DMSO control [3] 104% | GFP response vs DMSO [4] 99.1% | GFP response, % of DMSO [5] 102% | vesicle binding response [6] 104% | inhibition [7] 9.63% | superoxide response (% of plate) [8] 107% | aptamer binding inhibition [9] -1% | response [10] -25.5% | inhibition [11] 17% | response [12] 3.76% | binding (% of control) [13] 103% | efflux inhibition (fraction of control) [14] -0.12 | inhibition [15] -6% | differentiation response [16] -6.03%

Cc1nc2ccccn2c(=O)c1CCN1CCC(C(=O)c2ccc(F)cc2)CC1
inactive: percent of DMSO control GFP [1] 103% | GFP response vs DMSO [2] 105% | percent response of DMSO control [3] 104% | GFP response vs DMSO [4] 101% | GFP response, % of DMSO [5] 104% | vesicle binding response [6] 166% | inhibition [7] -26.6% | superoxide response (% of plate) [8] 95.8% | aptamer binding inhibition [9] 0% | response [10] -22.4% | inhibition [11] 51.2% | response [12] -1.11% | binding (% of control) [13] 106% | efflux inhibition (fraction of control) [14] -0.025 | inhibition [15] 2% | differentiation response [16] -10.4%
56.6%: double positive events [6]

Cc1cc(C)cc(Nc2nc3c([nH]2)c(=O)n(C)c(=O)n3C)c1
active: inhibition [11] 61%
inactive: percent of DMSO control GFP [1] 102% | GFP response vs DMSO [2] 105% | percent response of DMSO control [3] 112% | GFP response vs DMSO [4] 103% | GFP response, % of DMSO [5] 105% | vesicle binding response [6] 212% | inhibition [7] 6.95% | superoxide response (% of plate) [8] 89.7% | aptamer binding inhibition [9] -6% | response [10] 6.07% | response [12] -8.26% | binding (% of control) [13] 102% | efflux inhibition (fraction of control) [14] -0.14 | inhibition [15] -9% | differentiation response [16] 10.1%
63.9%: double positive events [6]

CC[C@H](C)C(=O)O[C@H]1C[C@@H](C)C=C2C=C[C@H](C)[C@H](CC[C@@H]3C[C@@H](O)CC(=O)O3)[C@H]21
inactive: percent of DMSO control GFP [1] 107% | GFP response vs DMSO [2] 108% | percent response of DMSO control [3] 103% | GFP response vs DMSO [4] 97% | GFP response, % of DMSO [5] 95.8% | vesicle binding response [6] 126% | inhibition [7] -5.11% | superoxide response (% of plate) [8] 93.1% | aptamer binding inhibition [9] 2% | response [10] 1.87% | inhibition [11] 49.7% | response [12] -9.69% | binding (% of control) [13] 109% | efflux inhibition (fraction of control) [14] 0.28 | inhibition [15] 0% | differentiation response [16] -11.9%
64.6%: double positive events [6]
